# T cruzi growth-1 – T. cruzi intracellular proliferation inhibitors, primary screen, cell-based, beta-gal Tulahuen parasites, NIH3T3 host, luminescence | AID 624255, 2012 | inhibition, % at 8.34 µM | 77,000 compounds, 5.9% hits | T. cruzi beta-gal in NIH3T3, GalScreen luminescence, 90 h;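 active = mean inhibition above about 93%, with at least 55% of replicates each passing it, limit read from the data, passing the limit was not always enough; inconclusive = only one of those two conditions holds; inactive = neither condition holds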
# C diff growth – C. difficile growth inhibitors, primary screen, HTS; Clostridium difficile clinical isolate growth, OD600, 24 h; stronger effect = lower value; growth activity, negative = inhibition, % at 16 µg/mL (by protocol); 86,000 compounds, 0.25% hits; AID 1259249, 2017;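 active = mean growth activity at or below -80% and every replicate also at or below -80%; inconclusive = mean at or below -80% but some replicate above -80%; inactive = mean growth activity above -80%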;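 also: 0% = DMSO wells and -100% = levofloxacin 16 µg/mL wells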
# Pf Dd2 inh – P. falciparum Dd2 growth inhibitors, primary screen, SYBR Green fluorescence, single dose replicates; 72 h; stronger effect = lower value; activity change, % at 10 µM; 94,000 compounds, 2.3% hits; AID 1159554, 2015; in the data active = activity change below about -80%; inconclusive = no clear call, values can overlap the other calls
# T cruzi growth-2 – T. cruzi intracellular proliferation inhibitors, confirmation, cell-based, NIH3T3 host, beta-gal parasite, luminescence, cherry-pick; shares compounds with T cruzi growth-1; inhibition, % at 8.35 µM; AID 651739, 2012; T. cruzi beta-gal in NIH3T3, GalScreen luminescence, 90 h; 5,600 compounds, 72% hits;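 active = mean replicate inhibition above about 95% and at least 55% of replicates individually reaching it, limit read from the data; inconclusive = only one of the two criteria is met; inactive = neither criterion is met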
# T cruzi growth-3 – inhibitors of intracellular T. cruzi replication, confirmation, NIH3T3 host cells, beta-gal parasites, cherry-pick, set 2; shares compounds with T cruzi growth-1; T. cruzi beta-gal in NIH3T3, GalScreen luminescence, 90 h; inhibition, % at 2.09 µM; 5,600 compounds, 21% hits;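 active = mean inhibition above about 95%, with at least 55% of replicates also reaching it, limit read from the data; inconclusive = meets just one of the two conditions; inactive = meets neither condition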;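 also: plate controls were neutral control median for no effect and positive control median for full effect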
# NIH3T3 tox – cytotoxicity in mouse NIH/3T3 fibroblasts, confirmation, cytotoxicity control for T. cruzi proliferation inhibitor project, cell-based, cherry-pick, single point; shares compounds with T cruzi growth-1; NIH/3T3 viability, CellTiter-Glo ATP luminescence, 90 h; cytotoxicity (signal decrease), % at 8.35 µM; 5,600 compounds, 14% hits; AID 651742, 2012;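 active = mean signal decrease across replicates above about 35% based on untreated-well scatter, with enough replicates individually passing, limit read from the data; inconclusive = no rule stated though some were filed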;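 also: 0% = median of neutral control wells and 100% = median of positive control wells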
# 3T3 cytotox 2 – NIH/3T3 fibroblast cytotoxicity, confirmation, cytotoxicity control, cell-based, cherry-pick, single point, set 2 | 5,600 compounds, 56% hits | inhibition, % at 24.9 µM | NIH/3T3 viability, CellTiter-Glo ATP luminescence, 90 h | shares compounds with T cruzi growth-1;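 active = mean loss of cell viability signal at or above a set limit, and enough replicates individually reaching it; inconclusive = meets only the mean limit or only the replicate share; inactive = meets neither condition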;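 also: 0% = median of neutral control wells and 100% = median of positive control wells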
# Numbers without * were called inactive; ? = inconclusive; . = no result shown; + = active, no number. Only some compounds are listed: those with a hit (about 6.8% of all), similar ones and a draw of the others.
SMILES,T cruzi growth-1,C diff growth,Pf Dd2 inh,T cruzi growth-2,T cruzi growth-3,NIH3T3 tox,3T3 cytotox 2
C[C@@H]1CN([C@@H](C)CO)S(=O)(=O)c2ccc(-c3ccccc3)cc2O[C@H]1CN(C)Cc1ccccc1,84,12,-66,.,.,.,.
COc1ccc(-c2ccc([C@H]3[C@@H](CO)N4CCCCN(C(=O)c5ccc6c(c5)OCO6)C[C@@H]34)cc2)cc1,118*,6,-44,107*,93,46*,43*
CN(C)C(=O)C[C@H]1CC[C@H]2[C@@H](COC[C@@H](O)CN2C(=O)c2ccncc2)O1,-60,-2,.,.,.,.,.
Cc1ccc(-c2ccc([C@@H]3[C@H](CO)N4CCCCN(S(=O)(=O)c5cccc(C)c5)C[C@@H]34)cc2)cc1,108*,-39,-79,?,98*,34,104*
O=C(c1ccccc1)N1CC[C@H]2[C@H](CO)Nc3ccc(C#Cc4ccccc4F)cc3[C@H]21,.,18,-45,.,.,.,.
Cc1cc(C(=O)Nc2ccc3c(c2)C(=O)N(C)[C@@H]2CC[C@H](CC(=O)N[C@H](C)c4ccccc4)O[C@@H]2CO3)no1,39,-3,-4,.,.,.,.
COc1ccc2c3c([nH]c2c1)[C@@H](CO)NCC31CCN(C(=O)Nc2ccc(F)cc2)CC1,.,29,-17,.,.,.,.
CN1CCN(C(=O)C[C@@H]2CC[C@H]3[C@@H](COC[C@@H](O)CN3Cc3cccc(Cl)c3)O2)CC1,18,.,-5,.,.,.,.
COc1ccc(-c2ccc3n(c2=O)C[C@H]2[C@H](CO)[C@@H](C(=O)N4CCOCC4)[C@@H]3N2C)cc1,26,-2,.,.,.,.,.
C[C@H](O)C#Cc1ccc([C@H]2[C@@H](CO)N3CCCCN(S(=O)(=O)c4ccccc4)C[C@H]23)cc1,19,-5,-17,.,.,.,.
C[C@H]1CCCCO[C@H](CN(C)Cc2ccc(C(F)(F)F)cc2)[C@@H](C)CN([C@@H](C)CO)C(=O)c2cc(NC(=O)Nc3ccccc3)ccc2O1,68,5,-6,.,.,.,.
CCCN(C)C[C@@H]1Oc2cc(C#CC3CCCCC3)ccc2S(=O)(=O)N([C@H](C)CO)C[C@H]1C,79,32,-20,.,.,.,.
C[C@H](CO)N1C[C@H](C)[C@@H](CN(C)C(=O)Nc2ccccc2)Oc2cc(C#Cc3ccccc3)ccc2S1(=O)=O,118*,21,-40,105*,68,-9,-9
CC(C)CC#Cc1ccc([C@H]2[C@H](CO)N3CCCCN(C(=O)NC4CCCC4)C[C@@H]23)cc1,113*,-8,-35,93,87,43*,103*
COc1ccc(S(=O)(=O)N2CC[C@@H]3[C@@H](CO)N(C)c4ccc(-c5ccccc5F)cc4[C@@H]32)cc1,63,-13,-37,.,.,.,.
C[C@@H]1CN([C@@H](C)CO)C(=O)c2cc(NC(=O)Nc3cccc4ccccc34)ccc2O[C@@H](C)CCCCO[C@@H]1CN(C)Cc1ccc(C(=O)O)cc1,-1,4,-33,.,.,.,.
C[C@@H]1CCCCO[C@@H](CN(C)S(=O)(=O)c2cn(C)cn2)[C@@H](C)CN([C@@H](C)CO)C(=O)c2cc(NS(C)(=O)=O)ccc2O1,102*,-1,39,78,-11,-20,-31
O=C(CC1CC1)N1CC(=O)N2[C@H](C1)[C@H](c1ccc(/C=C/c3ccccc3)cc1)[C@@H]2CO,.,-2,7,.,.,.,.
C[C@H](CO)N1C[C@H](C)[C@H](CN(C)S(=O)(=O)c2ccc(F)cc2)Oc2cc(-c3cccc(F)c3)ccc2S1(=O)=O,124*,9,-59,98*,95,20,54*
COc1cccc(-c2ccc(CC[C@H]3O[C@H]4CC[C@H](CO)O[C@H]4C[C@@H]3NS(C)(=O)=O)cc2)c1,.,-4,-1,.,.,.,.
CC(C)C#Cc1ccc2c(c1)O[C@@H](CN(C)Cc1ccccn1)[C@H](C)CN([C@@H](C)CO)S2(=O)=O,?,27,-66,108*,51,55*,95*
C[C@@H]1CCCCO[C@@H](CN(C)C(=O)C2CCCCC2)[C@@H](C)CN([C@H](C)CO)C(=O)c2cc(NS(=O)(=O)c3ccc(Cl)cc3)ccc2O1,59,6,-5,.,.,.,.
COc1cccc(-c2ccc3c(c2)O[C@@H](CN(C)Cc2cccnc2)[C@H](C)CN([C@@H](C)CO)S3(=O)=O)c1,112*,-6,-56,92,104*,48*,88*
C[C@@H]1CCCCO[C@@H](CN(C)C(=O)Nc2ccc(C(F)(F)F)cc2)[C@@H](C)CN([C@H](C)CO)C(=O)c2cc(NS(=O)(=O)c3ccccc3)ccc2O1,53,6,-18,.,.,.,.
CC=Cc1ccc2n(c1=O)C[C@H]1[C@H](CO)[C@@H](C(=O)NCC(F)(F)F)N(C(=O)c3cccnc3)[C@@H]21 (mixture of isomers),+,20,.,87,24,13,4
SMILES,T cruzi growth-1,C diff growth,Pf Dd2 inh,T cruzi growth-2,T cruzi growth-3,NIH3T3 tox,3T3 cytotox 2
COc1ccc(S(=O)(=O)N(C)C[C@@H]2OCCCC[C@H](C)Oc3ccc(NS(=O)(=O)c4ccc(F)cc4)cc3C(=O)N([C@H](C)CO)C[C@H]2C)cc1,81,18,-60,.,.,.,.
O=C(C[C@H]1CC[C@H]2[C@@H](COC[C@H](O)CN2Cc2cc(F)ccc2F)O1)N[C@@H]1CCN(Cc2ccccc2)C1,96*,16,-60,80,58,1,?
O=C(Nc1ccc(F)cc1)N1CCCCN2[C@H](CO)[C@H](c3ccc(C#CC4CC4)cc3)[C@H]2C1,70,54,-40,.,.,.,.
C[C@H](CO)N1C[C@H](C)[C@@H](CN(C)C(=O)CCN2CCCCC2)Oc2ncc(C#Cc3ccccc3)cc2C1=O,29,7,-66,.,.,.,.
CCCC#Cc1ccc2c(c1)O[C@@H](CN(C)C(=O)C1CCCCC1)[C@@H](C)CN([C@H](C)CO)S2(=O)=O,74,5,-32,.,.,.,.
O=C(Nc1ccc(Cl)c(Cl)c1)N[C@@H]1CC[C@@H](CCn2cc(C3CC3)nn2)O[C@H]1CO,.,4,-7,.,.,.,.
C/C=C/c1ccc([C@@H]2[C@@H](CO)N3CCCCN(S(=O)(=O)c4cccc(C)c4)C[C@@H]23)cc1,108*,2,-37,100*,81,-6,73*
Cc1ccccc1-c1ccc2c(c1)O[C@H](CN(C)C(=O)C1CC1)[C@H](C)CN([C@H](C)CO)S2(=O)=O,.,5,-5,.,.,.,.
CCCNC(=O)N1[C@@H](CO)[C@@H](c2ccccc2)[C@@H]1CNC(=O)c1ccc(F)cc1,22,10,13,.,.,.,.
COc1ccc(S(=O)(=O)N2CCCCN3[C@H](C2)[C@H](c2ccc(C#CC(C)C)cc2)[C@@H]3CO)cc1,118*,25,-24,107*,105*,1,69*
COCC(=O)Nc1ccc2c(c1)C(=O)N(C)C[C@@H](OC)[C@@H](C)CN(Cc1ccccn1)[C@H](C)CO2,0,.,4,.,.,.,.

# Screening data from PubChem.
